The values that follow come from PubChem BioAssay (Tox21).

Results filed as inconclusive are left out. Active and inactive are the calls of the source. Calls come from the whole dose curve; as a rule, active = well fitted activation curve with a large enough effect in the repeat runs; inconclusive = weak or mixed curves; inactive = no such curve, though single readings can be large or run the other way. Non-standard residues stand in square brackets, D forms with d. Residues, ends and D or L forms follow the SMILES beside them. pGlu = O=C1CC[C@@H](C(=O)O)N1; Thz = O=C(O)[C@@H]1CSCN1
% is set by controls: 0 for no effect and ±100 for the full control effect.

The assay deals with Nuclear receptor subfamily 1 group I member 2 (Rattus norvegicus) (UniProt Q9R1A7). Description: Rat pregnane X receptor (rPXR) activation by small molecules, qHTS assay (AID 1346983). Note: nearly all actives have a fitted effect of over 20% in size. The conditions noted are these: rPXR luciferase reporter cells, One-Glo luminescence, 24 h; max activation: hits give high values. The procedure, abridged: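 Cell-based rPXR luciferase reporter assay, 2,000 cells per well, rested 5hr at 37 C before compound addition in DMSO, then 24 hr at 37 C. One-Glo reagent was added and luminescence read after 30 min at room temperature.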
Nuclear receptor subfamily 1 group I member 2 (Rattus norvegicus), sequence (Q9R1A7 whole entry, looked up): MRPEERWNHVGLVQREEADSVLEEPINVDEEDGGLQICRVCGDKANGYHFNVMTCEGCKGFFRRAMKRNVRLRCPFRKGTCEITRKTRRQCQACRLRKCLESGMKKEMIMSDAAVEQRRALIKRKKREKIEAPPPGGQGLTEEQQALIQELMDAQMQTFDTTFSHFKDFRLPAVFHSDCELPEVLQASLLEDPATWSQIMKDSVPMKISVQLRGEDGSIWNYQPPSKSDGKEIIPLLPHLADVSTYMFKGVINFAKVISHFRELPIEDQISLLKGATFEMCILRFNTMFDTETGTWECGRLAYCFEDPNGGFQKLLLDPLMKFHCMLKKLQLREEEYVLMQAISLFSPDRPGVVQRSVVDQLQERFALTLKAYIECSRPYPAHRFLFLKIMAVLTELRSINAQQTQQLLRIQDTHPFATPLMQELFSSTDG
For orientation: In qHTS, concentration-response curves come from the screen itself.
Take `O=C1CC[C@@H](C(=O)N2CSC[C@H]2C(=O)O)N1` ([pGlu]-[Thz]-OH): the max activation is 0.797% (inactive).
Turning to `COc1ccc(CC2c3cc(OC)c(OC)cc3CC[N+]2(C)CCC(=O)OCCCCCOC(=O)CC[N+]2(C)CCc3cc(OC)c(OC)cc3C2Cc2ccc(OC)c(OC)c2)cc1OC` (configuration not stated), the max activation was -3.66% (inactive).
`CCN(CC)CCCC(C)Nc1cc(/C=C/c2ccccc2Cl)nc2cc(Cl)ccc12` (configuration not stated): the max activation was -1.25% (inactive).
The value for `CO[C@H]1O[C@@H]2O[C@@]3(C)CC[C@H]4[C@H](C)CC[C@@H]([C@H]1C)[C@@]24OO3` was -2.27% (inactive).
Then `CO[C@H]1C[C@@H]2CC[C@@H](C)[C@@](O)(O2)C(=O)C(=O)N2CCCC[C@H]2C(=O)O[C@H]([C@H](C)C[C@@H]2CC[C@@H](OCCO)[C@H](OC)C2)CC(=O)[C@H](C)/C=C(\C)[C@@H](O)[C@@H](OC)C(=O)[C@H](C)C[C@H](C)/C=C/C=C/C=C/1C`, with -9.27% (inactive).
As for `CN1c2cc(O)c(N=NC(N)=O)cc2CC1S(=O)(=O)O` (configuration not stated), the max activation is 0.153% (inactive).
The value for `COc1ccc(-c2noc(CC(=O)O)c2-c2ccc(OC)cc2)cc1` was -3.32% (inactive); that for `Cn1c(O)c(N=NC(N)=S)c2ccccc21` was 1.06% (inactive).
On to `Nc1ncnc2c1ncn2CCOCP(=O)(O)O`, for which the max activation is -0.588% (inactive).
With `CC(=C\c1ccccc1)/C=C1/SC(=S)N(CC(=O)O)C1=O`, the max activation is 4.01% (inactive).
Then `CC(CCc1ccc(O)cc1)NCC(O)c1ccc(O)cc1` (configuration not stated), with -0.789% (inactive).
The value for `C[C@H](CCCC(C)(C)O)[C@H]1CC[C@H]2[C@@H]3CC=C4C[C@@H](O)CC[C@]4(C)[C@H]3CC[C@]12C` was -4.18% (inactive).
